We go through nine compounds from PubChem BioAssay (NCI).

Compounds without any hit were thinned out: in the full panel of roughly 79,000, 15% have a hit. Values without a mark were called inactive. Active and inactive are the calls of the source. No stated cut-off is given here; in the data, active means growth inhibition above about 70%; inactive means the rest.

Experiment [1] in a line: NCI Yeast Anticancer Drug Screen. Data for the rad50 strain (AID 155).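 Further: 0% = growth of vehicle-only cultures of the same strain.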 The following applies: S. cerevisiae rad50 strain growth inhibition, active compounds read high. The method, boiled down:
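A DNA repair-deficient yeast mutant serves as the test organism; compound-induced growth inhibition is calculated against vehicle-treated cells.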

A short description of experiment [2]: NCI Yeast Anticancer Drug Screen. Data for the mec2-1 strain (AID 157). The following applies: S. cerevisiae mec2-1 strain, active compounds read high. The method, boiled down: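 Mutant yeast (mec2-1) grown with compound; growth inhibition relative to vehicle control reported.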
Experiment [3] is described as follows: NCI Yeast Anticancer Drug Screen. Data for the sgs1 mgt1 strain (AID 161).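 Further: 0% = growth of cultures given vehicle only.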 The following applies: S. cerevisiae sgs1 mgt1 strain, active compounds read high. The method, boiled down: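 Growth of a repair-deficient yeast mutant was monitored after compound treatment and expressed as inhibition relative to vehicle-treated cultures.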
Experiment [4] can be described thus: NCI Yeast Anticancer Drug Screen. Data for the cln2 rad14 strain (AID 165).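 Further: 0% = growth equal to vehicle treated cultures.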 The following applies: S. cerevisiae cln2 rad14 strain, active compounds read high. The method, boiled down:
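Readout is yeast growth inhibition versus vehicle-treated controls, using a strain with cln2 and rad14 alterations exposed to compound.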

Experiment [5] is described as follows: NCI Yeast Anticancer Drug Screen. Data for the bub3 strain (AID 167). The following applies: S. cerevisiae bub3 mutant strain, active compounds read high. The method, boiled down:
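Inhibition values come from growth of compound-treated mutant yeast normalised to vehicle-treated controls.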

Experiment [6] can be described thus: NCI Yeast Anticancer Drug Screen. Data for the mlh1 rad18 strain (AID 175). The following applies: S. cerevisiae mlh1 rad18 strain growth inhibition, active compounds read high. The method, boiled down: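 Genetically defined yeast (DNA repair-deficient) exposed to compounds; growth inhibition determined relative to vehicle.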
Setting [7] is: at 5.0 µM (retest, dose inferred, filed as 0.5).
[8] abbreviates: at 50.0 µM (retest, dose inferred, filed as 5.0).

On to `CCOC(=O)C(Cc1cc(I)c(Oc2ccc(OC)cc2)c(I)c1)NC(C)=O` (configuration not stated), for which the growth inhibition is 36% in experiment [1] (setting [7]); 92% (active) in experiment [1] (setting [8]); 86.8% (active) in experiment [1] (at 50.0 µM); 28% in experiment [2] (setting [7]); 96% (active) in experiment [2] (setting [8]); 83.2% (active) in experiment [2] (at 50.0 µM). Further, the growth inhibition is 41% in experiment [3] (setting [7]); 97% (active) in experiment [3] (setting [8]); 69% in experiment [3] (at 50.0 µM); 23% in experiment [4] (setting [7]); 95% (active) in experiment [4] (setting [8]); 89.3% (active) in experiment [4] (at 50.0 µM). For the same compound, the growth inhibition was 39% in experiment [5] (setting [7]); 96% (active) in experiment [5] (setting [8]); 87.9% (active) in experiment [5] (at 50.0 µM); 38% in experiment [6] (setting [7]); 95% (active) in experiment [6] (setting [8]); 87.8% (active) in experiment [6] (at 50.0 µM).
With `CCOC(=O)CC(O)(CCc1ccccc1)c1ccccc1` (configuration not stated), the growth inhibition in experiment [1] (setting [7]) was -5%; in experiment [1] (setting [8]) it was 6%; in experiment [1] (at 50.0 µM), 25.4%; in experiment [2] (setting [7]), 1%; in experiment [2] (setting [8]), 2%; in experiment [2] (at 50.0 µM) it was 54.8%. The growth inhibition is -14% in experiment [3] (setting [7]); 22% in experiment [3] (setting [8]); -2.1% in experiment [3] (at 50.0 µM); -1% in experiment [4] (setting [7]); -14% in experiment [4] (setting [8]); -18.2% in experiment [4] (at 50.0 µM). Further, the growth inhibition in experiment [5] (setting [7]) was 14%; in experiment [5] (setting [8]) it was 40%; in experiment [5] (at 50.0 µM) it was 21.1%; in experiment [6] (setting [7]), -1%; in experiment [6] (setting [8]) it was 45%; in experiment [6] (at 50.0 µM) it was 9.95%.
On to `CS[C@H]1CC[C@H]2[C@@H]3CCc4cc(O)ccc4[C@H]3CC[C@]12C`, for which the growth inhibition was 0% in experiment [1] (setting [7]); 73% (active) in experiment [1] (setting [8]); 71.6% (active) in experiment [1] (at 50.0 µM); 2% in experiment [2] (setting [7]); 66% in experiment [2] (setting [8]); 61.8% in experiment [2] (at 50.0 µM). In addition, the growth inhibition in experiment [3] (setting [7]) is 0%; in experiment [3] (setting [8]), 71% (active); in experiment [3] (at 50.0 µM), 63.4%; in experiment [4] (setting [7]), 7%; in experiment [4] (setting [8]), 85% (active); in experiment [4] (at 50.0 µM) it was 87.6% (active). The growth inhibition in experiment [5] (setting [7]) was 12%; in experiment [5] (setting [8]), 81% (active); in experiment [5] (at 50.0 µM) it was 82.8% (active); in experiment [6] (setting [7]), -8%; in experiment [6] (setting [8]), 75% (active); in experiment [6] (at 50.0 µM) it was 85.8% (active).
Consider `COc1ccc(/C(Cl)=C(\C=O)c2ccc(Cl)c(Cl)c2)cc1`, for which the growth inhibition in experiment [1] (setting [7]) is 2%; in experiment [1] (setting [8]), 49%; in experiment [1] (at 50.0 µM), 99% (active); in experiment [2] (setting [7]), 8%; in experiment [2] (setting [8]) it was 70% (active); in experiment [2] (at 50.0 µM), 98.9% (active). The growth inhibition in experiment [3] (setting [7]) is 13%; in experiment [3] (setting [8]), 85% (active); in experiment [3] (at 50.0 µM), 99.3% (active); in experiment [4] (setting [7]), -10%; in experiment [4] (setting [8]), 55%; in experiment [4] (at 50.0 µM), 92.5% (active). Also, the growth inhibition in experiment [5] (setting [7]) is 41%; in experiment [5] (setting [8]) it was 82% (active); in experiment [5] (at 50.0 µM), 97.8% (active); in experiment [6] (setting [7]), 27%; in experiment [6] (setting [8]) it was 79% (active); in experiment [6] (at 50.0 µM), 98.2% (active).
Regarding `CN(C)c1ccc(C2CC(C)(N3CCCC3)Oc3cc4c(cc32)OCO4)cc1` (configuration not stated), the growth inhibition is 23% in experiment [1] (setting [7]); 42% in experiment [1] (setting [8]); 17.1% in experiment [1] (at 50.0 µM); 2% in experiment [2] (setting [7]); 24% in experiment [2] (setting [8]); 5% in experiment [2] (at 50.0 µM). Moreover, the growth inhibition is -10% in experiment [3] (setting [7]); 43% in experiment [3] (setting [8]); 13.3% in experiment [3] (at 50.0 µM); 9% in experiment [4] (setting [7]); 50% in experiment [4] (setting [8]); 23.9% in experiment [4] (at 50.0 µM). Also, the growth inhibition in experiment [5] (setting [7]) is 11%; in experiment [5] (setting [8]) it was 84% (active); in experiment [5] (at 50.0 µM), 26.9%; in experiment [6] (setting [7]) it was 12%; in experiment [6] (setting [8]), 32%; in experiment [6] (at 50.0 µM), 33.5%.
Regarding `c1cc(Nc2ccc(Nc3ccc(CN4CCCCC4)cc3)cc2)ccc1CN1CCCCC1`, the growth inhibition was 39% in experiment [1] (setting [7]); 98% (active) in experiment [1] (setting [8]); 81.8% (active) in experiment [1] (at 50.0 µM); 31% in experiment [2] (setting [7]); 99% (active) in experiment [2] (setting [8]); 89.8% (active) in experiment [2] (at 50.0 µM). The growth inhibition in experiment [3] (setting [7]) was 66%; in experiment [3] (setting [8]) it was 99% (active); in experiment [3] (at 50.0 µM), 90.9% (active); in experiment [4] (setting [7]), 54%; in experiment [4] (setting [8]), 99% (active); in experiment [4] (at 50.0 µM), 83.2% (active). Besides, the growth inhibition is 63% in experiment [5] (setting [7]); 99% (active) in experiment [5] (setting [8]); 89.2% (active) in experiment [5] (at 50.0 µM); 36% in experiment [6] (setting [7]); 98% (active) in experiment [6] (setting [8]); 87.5% (active) in experiment [6] (at 50.0 µM).
`CCc1cc2c(c3[nH]ccc13)[C@@H](C)C[C@H]2C`: the growth inhibition is -3% in experiment [1] (setting [7]); 99% (active) in experiment [1] (setting [8]); 73% (active) in experiment [1] (at 50.0 µM); 3% in experiment [2] (setting [7]); 99% (active) in experiment [2] (setting [8]); 84.2% (active) in experiment [2] (at 50.0 µM). The growth inhibition in experiment [3] (setting [7]) is 0%; in experiment [3] (setting [8]), 99% (active); in experiment [3] (at 50.0 µM) it was 84.8% (active); in experiment [4] (setting [7]), -3%; in experiment [4] (setting [8]) it was 98% (active); in experiment [4] (at 50.0 µM) it was 84.3% (active). The growth inhibition was 9% in experiment [5] (setting [7]); 98% (active) in experiment [5] (setting [8]); 91.5% (active) in experiment [5] (at 50.0 µM); 2% in experiment [6] (setting [7]); 99% (active) in experiment [6] (setting [8]); 88.5% (active) in experiment [6] (at 50.0 µM).
Take `COc1ccccc1NC(=O)CC(=O)N1N=C(C)C(N=Nc2ccc(I)cc2)C1=O` (configuration not stated): the growth inhibition in experiment [1] (setting [7]) is 5%; in experiment [1] (setting [8]), 36%; in experiment [1] (at 50.0 µM) it was 93% (active); in experiment [2] (setting [7]), 6%; in experiment [2] (setting [8]) it was 30%; in experiment [2] (at 50.0 µM), 11.1%. Further, the growth inhibition in experiment [3] (setting [7]) is 6%; in experiment [3] (setting [8]), 28%; in experiment [3] (at 50.0 µM), 83.1% (active); in experiment [4] (setting [7]), 2%; in experiment [4] (setting [8]) it was 20%; in experiment [4] (at 50.0 µM) it was -39.5%. Moreover, the growth inhibition in experiment [5] (setting [7]) was 5%; in experiment [5] (setting [8]) it was 41%; in experiment [5] (at 50.0 µM), 33%; in experiment [6] (setting [7]) it was 2%; in experiment [6] (setting [8]), 41%; in experiment [6] (at 50.0 µM), 85.6% (active).
`CCCCNCCC(SSSC(CCNCCCC)c1ccc(Cl)cc1)c1ccc(Cl)cc1` (configuration not stated): the growth inhibition in experiment [1] (setting [7]) is 26%; in experiment [1] (setting [8]) it was 97% (active); in experiment [1] (at 50.0 µM), 95.2% (active); in experiment [2] (setting [7]) it was -74%; in experiment [2] (setting [8]), 98% (active); in experiment [2] (at 50.0 µM), 52.5%. For the same compound, the growth inhibition in experiment [3] (setting [7]) is 20%; in experiment [3] (setting [8]), 99% (active); in experiment [3] (at 50.0 µM), 98.4% (active); in experiment [4] (setting [7]), 17%; in experiment [4] (setting [8]), 97% (active); in experiment [4] (at 50.0 µM), 20.1%. Besides, the growth inhibition in experiment [5] (setting [7]) is 25%; in experiment [5] (setting [8]), 98% (active); in experiment [5] (at 50.0 µM), 52.2%; in experiment [6] (setting [7]) it was 26%; in experiment [6] (setting [8]), 98% (active); in experiment [6] (at 50.0 µM), 97.7% (active).
